The values that follow come from PMC7862700, “An all-to-all approach to the identification of sequence-specific readers for epigenetic DNA modifications on cytosine”.

Common to all, as to assay: DAPPL (digital affinity profiling via proximity ligation, sequencing); 10 mM Tris-HCl pH 7.5, 50 mM NaCl, 1 mM DTT, 4% glycerol, room temperature, 30 min; GST-TFs on glutathione beads, 16-mer random dsDNA library, 0.1% formaldehyde crosslink after washing; high values mean tight binding
One test concerns the target T1, FEV (Homo sapiens, UniProt Q99581 1-238).
T1 sequence: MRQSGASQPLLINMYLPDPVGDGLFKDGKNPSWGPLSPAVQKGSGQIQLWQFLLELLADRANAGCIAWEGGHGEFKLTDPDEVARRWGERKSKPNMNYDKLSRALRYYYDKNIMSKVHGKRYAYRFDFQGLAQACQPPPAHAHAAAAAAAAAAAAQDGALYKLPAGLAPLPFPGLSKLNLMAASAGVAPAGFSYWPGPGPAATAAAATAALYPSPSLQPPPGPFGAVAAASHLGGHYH
The settings on record: protein: recombinant; tags: N-terminal GST; dsDNA, one strand shown. A digest of the protocol: (§1)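 Binding signal is given per hexamer as its read frequency for a factor divided by its frequency in the tag-only sample. GST-fused human transcription factors were expressed in yeast, captured on glutathione beads, barcoded with DNA and pooled with that sample, then incubated with 200 nmole of a 16-mer random double-stranded DNA library in Tris/NaCl/DTT/glycerol buffer for 30 min at room temperature. The pools were then washed, crosslinked, proximity-ligated, amplified by PCR and sequenced on an Illumina NextSeq500.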

The target of a further test is ETV5 (Homo sapiens, UniProt P41161 1-510). Particulars: protein: recombinant; tags: N-terminal GST; dsDNA, one strand shown. The gist of the method: as §1
The target of the next test is HSF1 (Homo sapiens, UniProt Q00613 1-529). Particulars: protein: recombinant; tags: N-terminal GST; chain copies: 3; dsDNA, one strand shown. A digest of the protocol: as §1
The next test deals with ELF4 (Homo sapiens, UniProt Q99607 1-663). Particulars: protein: recombinant; tags: N-terminal GST; dsDNA, one strand shown. A digest of the protocol:
as §1

In a further test the target is T2, ELK4 (Homo sapiens, UniProt P28324-2 1-405).
T2 sequence: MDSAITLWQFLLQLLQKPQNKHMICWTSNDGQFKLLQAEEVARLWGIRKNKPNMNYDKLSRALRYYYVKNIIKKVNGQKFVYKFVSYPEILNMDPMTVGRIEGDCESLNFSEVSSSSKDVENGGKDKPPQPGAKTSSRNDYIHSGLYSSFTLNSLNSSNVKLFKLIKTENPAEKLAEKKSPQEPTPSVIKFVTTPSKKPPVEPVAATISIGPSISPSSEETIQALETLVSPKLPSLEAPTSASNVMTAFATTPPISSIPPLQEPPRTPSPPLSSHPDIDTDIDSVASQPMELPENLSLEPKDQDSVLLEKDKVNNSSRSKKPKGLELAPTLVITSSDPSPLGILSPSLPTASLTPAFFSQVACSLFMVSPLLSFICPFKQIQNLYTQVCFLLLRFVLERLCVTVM
Particulars: protein: recombinant; tags: N-terminal GST; dsDNA, one strand shown. The gist of the method: as §1

The target of a further test is T3, ETV2 (Homo sapiens, UniProt O00321 1-342).
T3 sequence: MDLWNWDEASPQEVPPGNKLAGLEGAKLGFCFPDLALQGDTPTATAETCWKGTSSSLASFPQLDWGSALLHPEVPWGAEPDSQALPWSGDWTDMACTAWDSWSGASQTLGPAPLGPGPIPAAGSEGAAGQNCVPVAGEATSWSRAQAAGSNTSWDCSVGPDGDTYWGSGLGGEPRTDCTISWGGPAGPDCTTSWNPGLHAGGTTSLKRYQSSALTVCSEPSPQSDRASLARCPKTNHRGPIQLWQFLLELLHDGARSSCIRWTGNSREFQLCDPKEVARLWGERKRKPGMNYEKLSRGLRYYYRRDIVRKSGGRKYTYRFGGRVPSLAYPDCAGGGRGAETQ
Particulars: protein: recombinant; tags: N-terminal GST; dsDNA, one strand shown. The gist of the method:
as §1

In the next test the target is T4, ELF3 (Homo sapiens, UniProt P78545 1-371).
T4 sequence: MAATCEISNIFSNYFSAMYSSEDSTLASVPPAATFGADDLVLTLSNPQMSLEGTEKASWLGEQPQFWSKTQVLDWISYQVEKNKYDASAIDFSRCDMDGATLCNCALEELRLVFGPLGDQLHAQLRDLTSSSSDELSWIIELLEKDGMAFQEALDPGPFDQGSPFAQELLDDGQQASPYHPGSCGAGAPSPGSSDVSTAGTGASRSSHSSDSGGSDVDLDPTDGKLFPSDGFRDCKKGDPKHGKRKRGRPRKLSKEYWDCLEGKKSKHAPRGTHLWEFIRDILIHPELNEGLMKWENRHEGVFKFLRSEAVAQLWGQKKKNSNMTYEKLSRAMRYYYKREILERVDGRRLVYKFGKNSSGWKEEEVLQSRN
Particulars: protein: recombinant; tags: N-terminal GST; dsDNA, one strand shown. The gist of the method: as §1

Another test addresses CRX (Homo sapiens, UniProt O43186 1-299). The settings on record: protein: recombinant; tags: N-terminal GST; dsDNA, one strand shown. The gist of the method:
as §1

The target in another test is ETV1 (Homo sapiens, UniProt P50549 1-477). Particulars: protein: recombinant; tags: N-terminal GST; dsDNA, one strand shown. A digest of the protocol: as §1
ETV1, sequence (P50549 whole entry): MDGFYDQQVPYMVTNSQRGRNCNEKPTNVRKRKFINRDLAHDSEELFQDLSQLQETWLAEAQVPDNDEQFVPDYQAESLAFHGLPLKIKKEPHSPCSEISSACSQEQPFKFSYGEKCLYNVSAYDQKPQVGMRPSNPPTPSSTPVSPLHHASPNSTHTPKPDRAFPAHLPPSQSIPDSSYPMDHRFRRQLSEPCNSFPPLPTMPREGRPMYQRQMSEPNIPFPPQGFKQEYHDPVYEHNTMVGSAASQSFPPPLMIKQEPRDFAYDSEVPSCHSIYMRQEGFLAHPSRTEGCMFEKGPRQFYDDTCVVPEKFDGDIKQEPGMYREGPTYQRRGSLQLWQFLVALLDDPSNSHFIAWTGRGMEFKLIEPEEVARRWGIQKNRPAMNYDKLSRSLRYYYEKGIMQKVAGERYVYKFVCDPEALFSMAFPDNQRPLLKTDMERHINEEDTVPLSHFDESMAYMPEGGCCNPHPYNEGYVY

ELF4, sequence (Q99607 whole entry): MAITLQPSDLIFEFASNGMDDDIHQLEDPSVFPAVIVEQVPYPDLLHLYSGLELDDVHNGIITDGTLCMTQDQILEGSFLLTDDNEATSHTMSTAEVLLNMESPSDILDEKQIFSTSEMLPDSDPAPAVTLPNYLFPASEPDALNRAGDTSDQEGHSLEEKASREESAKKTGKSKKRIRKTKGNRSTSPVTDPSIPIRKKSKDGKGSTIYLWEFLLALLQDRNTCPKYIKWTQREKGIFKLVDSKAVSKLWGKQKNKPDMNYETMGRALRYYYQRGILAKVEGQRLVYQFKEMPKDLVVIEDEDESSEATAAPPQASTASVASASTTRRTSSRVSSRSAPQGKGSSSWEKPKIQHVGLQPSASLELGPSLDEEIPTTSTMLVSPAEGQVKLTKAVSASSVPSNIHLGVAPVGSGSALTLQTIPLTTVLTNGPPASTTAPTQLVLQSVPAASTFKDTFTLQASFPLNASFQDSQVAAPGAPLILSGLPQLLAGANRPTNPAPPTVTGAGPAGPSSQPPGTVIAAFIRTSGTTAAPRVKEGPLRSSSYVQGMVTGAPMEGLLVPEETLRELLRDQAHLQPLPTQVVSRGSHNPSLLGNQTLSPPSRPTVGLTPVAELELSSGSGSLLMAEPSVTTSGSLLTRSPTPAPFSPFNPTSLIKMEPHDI
CRX, sequence (O43186 whole entry): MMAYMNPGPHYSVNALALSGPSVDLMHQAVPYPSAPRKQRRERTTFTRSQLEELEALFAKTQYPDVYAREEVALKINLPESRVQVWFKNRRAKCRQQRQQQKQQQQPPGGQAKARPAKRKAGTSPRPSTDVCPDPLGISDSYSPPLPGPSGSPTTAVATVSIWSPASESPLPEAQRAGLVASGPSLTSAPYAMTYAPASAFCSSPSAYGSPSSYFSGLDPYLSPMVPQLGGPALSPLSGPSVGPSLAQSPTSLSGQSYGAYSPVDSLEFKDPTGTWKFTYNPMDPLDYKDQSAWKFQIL
HSF1, sequence (Q00613 whole entry): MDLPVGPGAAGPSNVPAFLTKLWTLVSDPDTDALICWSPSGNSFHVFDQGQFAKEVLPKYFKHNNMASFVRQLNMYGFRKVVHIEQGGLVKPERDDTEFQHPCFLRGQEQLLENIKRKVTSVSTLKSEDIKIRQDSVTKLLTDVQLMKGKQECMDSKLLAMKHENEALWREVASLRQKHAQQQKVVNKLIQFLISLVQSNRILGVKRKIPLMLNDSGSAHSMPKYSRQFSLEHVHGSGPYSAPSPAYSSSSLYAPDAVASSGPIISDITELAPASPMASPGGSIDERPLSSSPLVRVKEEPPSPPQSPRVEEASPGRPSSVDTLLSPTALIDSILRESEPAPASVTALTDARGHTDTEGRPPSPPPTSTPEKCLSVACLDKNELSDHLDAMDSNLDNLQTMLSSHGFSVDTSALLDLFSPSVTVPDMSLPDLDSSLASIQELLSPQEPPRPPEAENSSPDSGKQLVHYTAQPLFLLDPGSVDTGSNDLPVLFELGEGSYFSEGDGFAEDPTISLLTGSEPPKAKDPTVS
ETV5, sequence (P41161 whole entry): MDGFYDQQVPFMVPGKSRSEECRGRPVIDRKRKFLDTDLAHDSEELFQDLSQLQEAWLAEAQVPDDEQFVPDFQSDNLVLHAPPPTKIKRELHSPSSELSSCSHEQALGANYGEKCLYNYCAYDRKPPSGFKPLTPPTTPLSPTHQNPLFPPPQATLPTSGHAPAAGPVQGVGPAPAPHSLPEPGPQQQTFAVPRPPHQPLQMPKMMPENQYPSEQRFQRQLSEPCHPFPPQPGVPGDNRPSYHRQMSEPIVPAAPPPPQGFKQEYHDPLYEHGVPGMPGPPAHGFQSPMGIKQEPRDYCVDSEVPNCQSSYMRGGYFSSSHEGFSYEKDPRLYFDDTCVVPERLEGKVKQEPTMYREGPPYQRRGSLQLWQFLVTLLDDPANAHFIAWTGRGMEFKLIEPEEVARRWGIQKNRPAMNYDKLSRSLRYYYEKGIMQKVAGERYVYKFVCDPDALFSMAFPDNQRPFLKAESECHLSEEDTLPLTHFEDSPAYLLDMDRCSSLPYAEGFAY

Take GTTTTA: the binding signal with FEV is 1.08 fold enrichment (6-mer frequency, TF over GST control); with ETV5, 1.07 fold enrichment (6-mer frequency, TF over GST control); with HSF1 it was 1.17 fold enrichment (6-mer frequency, TF over GST control); in the test with ELF4, 1.15 fold enrichment (6-mer frequency, TF over GST control); with ELK4, 1.07 fold enrichment (6-mer frequency, TF over GST control); with ETV2, 1.1 fold enrichment (6-mer frequency, TF over GST control). Further, the binding signal in the test with ELF3 is 1.06 fold enrichment (6-mer frequency, TF over GST control); in the test with CRX it was 1.41 fold enrichment (6-mer frequency, TF over GST control); with ETV1, 1.13 fold enrichment (6-mer frequency, TF over GST control).
Consider CCATTG, for which the binding signal in the test with FEV was 1.15 fold enrichment (6-mer frequency, TF over GST control); with ETV5, 1.16 fold enrichment (6-mer frequency, TF over GST control); with HSF1 it was 1.07 fold enrichment (6-mer frequency, TF over GST control); with ELF4, 1.17 fold enrichment (6-mer frequency, TF over GST control); in the test with ELK4, 1.11 fold enrichment (6-mer frequency, TF over GST control); with ETV2 it was 1.26 fold enrichment (6-mer frequency, TF over GST control). In addition, the binding signal with ELF3 is 1.07 fold enrichment (6-mer frequency, TF over GST control); with CRX, 1.02 fold enrichment (6-mer frequency, TF over GST control); with ETV1, 1.05 fold enrichment (6-mer frequency, TF over GST control).
On to TAACCA, for which the binding signal was 1 fold enrichment (6-mer frequency, TF over GST control) in the test with FEV; 1.06 fold enrichment (6-mer frequency, TF over GST control) with ETV5; 1.16 fold enrichment (6-mer frequency, TF over GST control) with HSF1; 1.16 fold enrichment (6-mer frequency, TF over GST control) with ELF4; 1.04 fold enrichment (6-mer frequency, TF over GST control) with ELK4; 1.12 fold enrichment (6-mer frequency, TF over GST control) with ETV2. Also, the binding signal was 1.1 fold enrichment (6-mer frequency, TF over GST control) in the test with ELF3; 1.31 fold enrichment (6-mer frequency, TF over GST control) in the test with CRX; 1.02 fold enrichment (6-mer frequency, TF over GST control) with ETV1.
On to ACAAGC, for which the binding signal with FEV was 1.09 fold enrichment (6-mer frequency, TF over GST control); in the test with ETV5 it was 1.12 fold enrichment (6-mer frequency, TF over GST control); with HSF1 it was 1.01 fold enrichment (6-mer frequency, TF over GST control); with ELF4 it was 1.13 fold enrichment (6-mer frequency, TF over GST control); with ELK4 it was 1.12 fold enrichment (6-mer frequency, TF over GST control); with ETV2 it was 1.06 fold enrichment (6-mer frequency, TF over GST control). The binding signal was 1.07 fold enrichment (6-mer frequency, TF over GST control) in the test with ELF3; 1.07 fold enrichment (6-mer frequency, TF over GST control) in the test with CRX; 1.16 fold enrichment (6-mer frequency, TF over GST control) in the test with ETV1.
Regarding AAGACT, the binding signal in the test with FEV is 1.08 fold enrichment (6-mer frequency, TF over GST control); with ETV5, 1.09 fold enrichment (6-mer frequency, TF over GST control); in the test with HSF1, 1.23 fold enrichment (6-mer frequency, TF over GST control); in the test with ELF4, 1.14 fold enrichment (6-mer frequency, TF over GST control); with ELK4, 1.06 fold enrichment (6-mer frequency, TF over GST control); with ETV2 it was 1.07 fold enrichment (6-mer frequency, TF over GST control). The binding signal with ELF3 is 1.1 fold enrichment (6-mer frequency, TF over GST control); with CRX, 1.36 fold enrichment (6-mer frequency, TF over GST control); in the test with ETV1 it was 1.02 fold enrichment (6-mer frequency, TF over GST control).
For the sequence CGAGTT, the binding signal in the test with ETV5 is 1.1 fold enrichment (6-mer frequency, TF over GST control); in the test with HSF1, 1.07 fold enrichment (6-mer frequency, TF over GST control); in the test with ELF4 it was 1.06 fold enrichment (6-mer frequency, TF over GST control); with ELK4 it was 1.1 fold enrichment (6-mer frequency, TF over GST control); with ETV2, 1.11 fold enrichment (6-mer frequency, TF over GST control); with ELF3, 1.16 fold enrichment (6-mer frequency, TF over GST control). The binding signal in the test with ETV1 was 1.04 fold enrichment (6-mer frequency, TF over GST control).
As to GAACAT, the binding signal with FEV is 1.01 fold enrichment (6-mer frequency, TF over GST control); with ETV5, 1.12 fold enrichment (6-mer frequency, TF over GST control); with HSF1, 1.81 fold enrichment (6-mer frequency, TF over GST control); with ELF4, 1 fold enrichment (6-mer frequency, TF over GST control); with ETV2, 1.01 fold enrichment (6-mer frequency, TF over GST control); in the test with ELF3 it was 1.06 fold enrichment (6-mer frequency, TF over GST control). For the same sequence, the binding signal with CRX is 1.03 fold enrichment (6-mer frequency, TF over GST control).
